Molecules are shown by their SMILES. A number with no mark means an inactive call. The source made the active and inactive calls. Calls follow the shape of the dose curve; as a rule, active = well fitted curve in the direction sought with a large enough effect in the repeat runs; inconclusive = weak or mixed curves; inactive = flat fitted curve, though single readings scatter.
% is scaled to controls: 0 for no effect and ±100 for the full control effect.

The nature of the test: qHTS assay to test for compound auto fluorescence at 590 nm (red) in HEK293 cell free culture (AID 720683). The note with it: cell-free medium autofluorescence, Ex540/Em590 red; series mostly up to 91.3 µM; fluorescence, % of fluorescent control: at the top concentration. From the text: U.S. Tox21 Program National Center for Advancing Translational Sciences [NCATS] NIH Chemical Genomics Center [NCGC] U.S. Environmental Protection Agency [EPA] National Institutes of Environmental Health Sciences [NIEHS] National Toxicology Program [NTP] U.S. Food and Drug Administration [FDA] Tox21 Assay Overview: Compound auto fluorescence often interferes with screening of the compound library against various biological targets and signaling pathways. Some of these compounds may have fluorophoric properties. Such properties may interfere with the assay outputs resulting in false positives and/or negatives. To decrease such complications and ensure the compound activities are relevant in terms of biological response, the Tox21 10K compound library was screened for auto fluorescence. From the fluorophores used as reporter signals in our screening assays, the auto fluorescence equivalencies of compounds against three fluorophores have been evaluated: Triamterene, Fluorescein and Rose Bengal sodium for blue, green and red fluorescence, respectively. The fluorescence intensities were measured using Excitation/Emission wavelengths at 405/460nm, 485/535nm and 540/590nm for blue, green and red labels, respectively. This assay includes the red fluorescence data.
Tox21 Assay Protocol Summary: 5 uL of culture medium (DMEM containing 10% FBS) per well was dispensed into black wall/clear bottom 1536-well plates using a Multidrop Combi Dispenser (ThermoFisher Scientific, Waltham, MA). After 23 nL compound or DMSO vehicle was transferred into assay plate by a pintool work station (Kalypsys, San Diego, CA), fluorescence intensities in the assay plates were measured by an Envision (PerkinElmer, Shelton, CT) plate reader using three labels for measuring blue, green and red fluorescence at […] 460, 535 and 590nm respectively.
Turning to `Cc1ccn2nc(S(=O)(=O)Nc3c(F)cccc3F)nc2n1`, the “fluorescence, % of fluorescent control” value is -0.0333%.
Still for that read-out and setting: the value for `O=[N+]([O-])[O-].[Tl+]` was 0.152%.
`CCN(CC)C(=S)S`: the molecule was classed as inactive.
Consider `Cc1ccc2cc3c(ccc4ccccc43)c3c2c1CC3`, for which the “fluorescence, % of fluorescent control” value is -0.245% [at 46 µM].
Same read-out and setting: to `CNC(=O)Oc1cc(C)cc(C(C)C)c1` belongs -0.131%; to `CC(Cc1ccc2c(c1)OCO2)NO` (stereo not given), 0.126% [at 95.7 µM].
Same read-out and setting: the value for `CCCCCCC[CH2][Sn]([Cl])([Cl])[CH2]CCCCCCC` was 0.149%; that for `Oc1cc(Cl)cc(Cl)c1` was -0.326%.
Still for that read-out and setting: to `S=C=NCCc1ccccc1` belongs -0.121%; to `CCCCON=O`, 0.0956% [at 95.7 µM].
In the case of `CC[C@]1(O)CC[C@H]2[C@@H]3CCC4=CCCC[C@@H]4[C@H]3CC[C@@]21C`, the “fluorescence, % of fluorescent control” value is -0.292% [at 46 µM].
Same read-out and setting: to `CN=C=O` belongs -0.142% [at 95.7 µM]; to `N#Cc1sc2c(=O)c3ccccc3c(=O)c=2sc1C#N`, -0.49%.
Still for that read-out and setting: the value for `Clc1ccc(C(Cl)(Cl)Cl)cc1Cl` was -0.23%.
The same measure, in the same setting: to `C[C@H]1[C@H](c2ccc(Cl)cc2)SC(=O)N1C(=O)NC1CCCCC1` belongs 0.0432%; to `CCNc1nc(NC(C)C(C)C)nc(SC)n1` (stereo not given), -0.146%.
`c1ccc2nc(N3CCNCC3)ccc2c1`: the “fluorescence, % of fluorescent control” value was 0.143% [at 46 µM].
Same read-out and setting: the value for `O=C(Cl)c1ccccc1F` was 0.0019%.
On the same count and under the same terms, to `CN1C(=O)[C@@H](NC(=O)c2cc3ccccc3[nH]2)N=C(c2ccccc2)c2ccccc21` belongs 0.437% [at 46 µM].
On to `ClC1=C(Cl)[C@]2(Cl)[C@H]3[C@H]([C@@H]4C=C[C@H]3C4)[C@@]1(Cl)C2(Cl)Cl`, for which the molecule was classed as inactive.
Take `O.O.O.O.O.O.O=S(=O)([O-])[O-].[Ni+2]`: the “fluorescence, % of fluorescent control” value is -0.428% [at 46 µM].
For `O=C(O)[C@H](O)[C@@H](O)C(=O)O`, the “fluorescence, % of fluorescent control” value was 0.172%.
In the case of `CCO/N=C(\CC)C1=C(O)CC(c2c(C)cc(C)cc2C)CC1=O` (stereo not given), the “fluorescence, % of fluorescent control” value was 0.571%.
On to `CNN`, for which the “fluorescence, % of fluorescent control” value was -0.0625% [at 95.7 µM].
Same read-out and setting: the value for `CCC1COC(Cn2cncn2)(c2ccc(Cl)cc2Cl)O1` (stereo not given) was -0.0302%.
The same measure, in the same setting: to `Brc1ccc(Oc2ccc(Br)cc2Br)c(Br)c1` belongs 0.067%.
On the same count and under the same terms, the value for `ClCBr` was 0.0617% [at 95.7 µM].
As for `CC(=O)[O-].CC(=O)[O-].CC(=O)[O-].[Sb+3]`, the fluorescence, % of fluorescent control is -0.102% [at 3.72 µM].
For the molecule `c1ccc(N=NNc2ccccc2)cc1`, the result was inactive.
Take `COC(=O)c1ccccc1S(=O)(=O)NC(=O)Nc1nc(C)nc(OC)n1`: the “fluorescence, % of fluorescent control” value was 0.0591%.
Consider `O=Cc1ccccc1`, for which the outcome was inactive.
Turning to `[F][Sn]([c]1ccccc1)([c]1ccccc1)[c]1ccccc1`, the “fluorescence, % of fluorescent control” value is 0.0888%.
Still for that read-out and setting: the value for `CCOP(=S)(OCC)Oc1cc(C)nc(N(CC)CC)n1` was 0.0188%.
Turning to `N#CCCl`, the “fluorescence, % of fluorescent control” value is -0.565% [at 95.7 µM].
In the case of `O=C1C[C@@H]2OCC=C3CN4CC[C@]56c7ccccc7N1[C@H]5[C@H]2[C@H]3C[C@H]46`, the call was inactive.
For `CCCCN(CCCC)C(=S)[S-].CCCCN(CCCC)C(=S)[S-].[Ni+2]`, the “fluorescence, % of fluorescent control” value is 0.037% [at 46 µM].
The same measure, in the same setting: the value for `Clc1c(Cl)c(Cl)c(Cl)c(Cl)c1Cl` was 0.029% [at 3.72 µM]; that for `O=[N+]([O-])c1cccc2cccc([N+](=O)[O-])c12` was -0.0578%; that for `O=[N+]([O-])c1ccccc1-c1ccccc1` was 0.0693%.
On the same count and under the same terms, to `Nc1cc(Cl)ccc1Cl` belongs 0.0239%.
